These compounds were tested against Follistatin-related protein 3 (Homo sapiens) (UniProt O95633) (assay: compounds binding follistatin-related protein 3 – biochemical, small-molecule microarray, 635 nm fluorescence, primary screen (AID 1105;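 note: score merges emission near 667 nm and signal to noise per printed spot across three slides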)). Settings: FSTL3 binding, higher = more signal.
Sequence of Follistatin-related protein 3 (Homo sapiens) (O95633 whole entry, looked up): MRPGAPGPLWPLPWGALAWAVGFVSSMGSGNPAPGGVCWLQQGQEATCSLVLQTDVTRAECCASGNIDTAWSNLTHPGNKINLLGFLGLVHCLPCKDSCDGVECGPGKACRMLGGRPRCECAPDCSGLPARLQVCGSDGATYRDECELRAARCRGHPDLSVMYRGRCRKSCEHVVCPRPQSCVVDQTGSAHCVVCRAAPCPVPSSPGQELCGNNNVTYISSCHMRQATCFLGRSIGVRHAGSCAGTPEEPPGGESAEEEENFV

SMILES | composite z-score
CCCCC(=C=CC[C@@H](O)c1ccccc1OCCO)CCO | -0.375
COc1ccc(C(O)C2C=CC3C(=O)NC(=O)C3N2Nc2ccccn2)c2ccccc12 (stereo unspecified) | 0.16
COc1cc(CO)cc(I)c1O[C@H]1C=C(C(=O)NCCO)C[C@@H](N(CCN2CCOCC2)C(=O)C2CCOC2)[C@@H]1O (stereo partly specified) | 0.742
COC(=O)[C@@]1(Cc2ccc(F)cc2)[C@H]2c3cc(C(=O)N(C)C)n(Cc4ccc(S(C)(=O)=O)cc4)c3C[C@H]2CN1C(=O)c1ccccc1 | 0.0567
CC(=O)n1cc(C(O)C2C=CC3C(=O)N(C)C(=O)C3N2Nc2ccccc2)c2ccccc21 (stereo unspecified) | 1.4
O=C1O[C@H](c2ccccc2)[C@H](c2ccccc2)N2[C@H]1[C@@H](C(=O)NC[C@H](O)c1ccccc1)[C@]1(C(=O)Nc3ccccc31)[C@H]2c1ccc(OCCO)cc1 | 0.464
C=C(CCCC)C(=O)CC[C@H](OC(C)=O)c1cccc(OCCO)c1 | -0.794
COCCOC(=O)N1C(=O)[C@@]2(c3cc(C#CC4=CCCCC4)ccc31)[C@H](C(=O)Nc1nc3ccccc3s1)[C@H]1C(=O)O[C@H](c3ccccc3)[C@H](c3ccccc3)N1[C@@H]2c1ccccc1OCCO | 1.41
CN1C(=O)C2C=CC(C(O)c3cc(C(F)(F)F)cc(C(F)(F)F)c3)N(N3CCCCC3)C2C1=O (stereo unspecified) | 0.0198
CN(C)C(=O)[C@@]1(Cc2ccccc2)N=C(c2ccc(OCCCO)cc2)O[C@H]1c1ccccc1N=[N+]=[N-] | 0.843
[N-]=[N+]=NCc1ccccc1[C@@H]1OC(c2ccc(OCCCO)cc2)=N[C@]1(CCS(=O)(=O)c1ccccc1)C(=O)NCc1ccccc1 | 0.869
CCOC(=O)[C@H]1C/C=C/C[C@H](C(=O)OCC)C(=O)O[C@H]2[C@@H](OC)O[C@H](CO)[C@@H](OC(=O)Nc3ccc(C#N)cc3)[C@@H]2OC1=O | 0.413
C#CCN(Cc1ccccc1Br)C(/C=C/c1ccccc1)CO (stereo unspecified) | -0.649
CC(C)[C@@H](CO)NC(=O)[C@H]1[C@@H](c2ccccc2)N(c2ccccc2)O[C@@H]1C | -0.218
[N-]=[N+]=Nc1ccccc1C[C@]1(C(=O)NCC(O)CO)N=C(c2ccc(OCCCO)cc2)O[C@H]1c1ccccc1N=[N+]=[N-] (stereo partly specified) | -0.736
C=CC[C@]1(C(=O)NCCCOC)N=C(c2ccc(OCCCO)cc2)O[C@H]1c1ccccc1N=[N+]=[N-] | 0.348
C=CCOC(=O)[C@H]1[C@@H]2C(=O)O[C@@H](c3ccccc3)[C@@H](c3ccccc3)N2[C@@H](c2ccc(OCCOC(=O)[C@H]3C[C@H]4C(=O)N5CCC[C@H]5C(=O)N4[C@H]3c3ccc(O)cc3)cc2)[C@]12C(=O)Nc1ccccc12 | 1.39
CN(C)CCCCCCNC(=O)[C@@H]1C[C@@H]2C(=O)N[C@@H](CCCCN)C(=O)N2[C@@H]1c1cccc(OCCO)c1 | 1.66

SMILES | composite z-score
COCCOC(=O)N1C(=O)[C@@]2(c3cc(C#Cc4ccc(OC)cc4)ccc31)[C@H](C(N)=O)[C@H]1C(=O)O[C@H](c3ccccc3)[C@H](c3ccccc3)N1[C@@H]2c1ccccc1OCCO | 0.93
CCOC(=O)[C@H]1C/C=C/C[C@H](C(=O)OCC)C(=O)O[C@H]2[C@@H](OC)O[C@H](CO)[C@@H](OC(=O)Nc3cccc(F)c3)[C@@H]2OC1=O | -0.0088
CN1C(=O)C2C=CC(C(O)C3CC=CCC3)N(NC(=O)OC(C)(C)C)C2C1=O (stereo unspecified) | 1.23
COc1ccc(CCNC(=O)[C@@]2(Sc3ccc(C)cc3)CC(=O)N(C3CCCCC3)[C@@H]2c2ccc(CO)cc2I)cc1 | 1.03
COc1ccc(CCNC(=O)[C@@H]2c3ccccc3C(=O)N(C3Cc4ccccc4C3)[C@H]2c2ccc(CO)cc2)cc1 | 0.0595
CO[C@H]1O[C@H](CO)[C@@H](OC(=O)Nc2ccc(Br)cc2)[C@H](OC(=O)c2cc3ccccc3[nH]2)[C@H]1OC(=O)c1cc2ccccc2[nH]1 | 0.579
C=CCOC(=O)[C@H]1[C@@H]2C(=O)O[C@@H](c3ccccc3)[C@@H](c3ccccc3)N2[C@@H](c2ccc(OCCOC(=O)[C@H]3C[C@H]4C(=O)N[C@@H](CC(C)C)C(=O)N4[C@H]3c3ccc(O)cc3)cc2)[C@]12C(=O)Nc1ccc(I)cc12 | 1.15
O=C(NCC(F)(F)F)[C@@H]1c2ccccc2C(=O)N(C2CCCCC2)[C@H]1c1ccc(CO)cc1 | 0.177
CCCC=C(CCC)[C@@H](NC(=O)Oc1ccc(F)cc1)c1ccc(C(=O)OC)cc1 | 0.495
COC(=O)c1c(CC[C@@H](CO)NC(=O)N2CCC[C@H]2Cn2cc(-c3ccccn3)nn2)oc(C(C)=O)c1C(=O)OC | -0.144
CC(C)(C)OC(=O)CC[C@]1(C(=O)O)N=C(c2ccc(OCCCO)cc2)O[C@H]1c1ccccc1N=[N+]=[N-] | 0.4
COC(=O)C(CC#Cc1ccc2c(c1)[C@]1(C(=O)N2)[C@H](C(=O)O)[C@H]2C(=O)O[C@H](c3ccccc3)[C@H](c3ccccc3)N2[C@@H]1c1ccc(O)cc1)C(=O)OC | -0.662
COCCOC(=O)N1C(=O)[C@@]2(c3cc(C#Cc4ccc(OC)cc4)ccc31)[C@H](c1ccc(O)cc1)N1[C@H](c3ccccc3)[C@H](c3ccccc3)OC(=O)[C@H]1[C@@H]2C(=O)NC[C@H](O)c1ccccc1 | 1.4
CN1C(=O)C2C=CC(C(O)c3cccs3)N(Nc3ccccc3)C2C1=O (stereo unspecified) | 0.174
CC(C)(C)OC(=O)CC[C@@]1(C(=O)NCC(O)CO)N=C(c2ccc(OCCCO)cc2)O[C@@H]1c1ccccc1N=[N+]=[N-] (stereo partly specified) | 0.114
C[C@@H]1ON(c2cccc(C(=O)OC(C)(C)C)c2)[C@H](c2ccc(Br)cc2)[C@H]1C(=O)N1C(=O)OC[C@H]1Cc1ccccc1 | 1.03
COc1ccc(C(=O)Nc2ccc(CN3C(=O)[C@@]4(O[C@@H](CCn5cc([C@H](O)c6ccccc6)nn5)[C@H]([Si](C)(C)c5ccc(OC)cc5)[C@H]4C)c4ccccc43)cc2)cc1 | 0.183
CC(C)c1ccc(NN2C(C(O)c3cc(C(F)(F)F)cc(C(F)(F)F)c3)C=CC3C(=O)N(c4ccccc4)C(=O)C32)cc1 (stereo unspecified) | -0.486
